Data reported in article PMC4336329 (PLoS ONE, 2015).
In all, about 310,000 compounds went through this assay and about 14,000 (4.5%) showed an effect of 50% or more. Effects have a minus sign here. What follows is part of a selection rich in strong results, with near analogues and random picks from the rest.

Target: human ether-à-go-go-related gene (hERG) potassium channel (human, UniProt Q12809)
Test: primary screen, population patch clamp on CHO cells stably expressing hERG; higher = less effect of the substance
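Further: peak tail current of the secondary pulse compared with the same well before compound.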

Sequence of human ether-à-go-go-related gene (hERG) potassium channel (Q12809 whole entry, looked up): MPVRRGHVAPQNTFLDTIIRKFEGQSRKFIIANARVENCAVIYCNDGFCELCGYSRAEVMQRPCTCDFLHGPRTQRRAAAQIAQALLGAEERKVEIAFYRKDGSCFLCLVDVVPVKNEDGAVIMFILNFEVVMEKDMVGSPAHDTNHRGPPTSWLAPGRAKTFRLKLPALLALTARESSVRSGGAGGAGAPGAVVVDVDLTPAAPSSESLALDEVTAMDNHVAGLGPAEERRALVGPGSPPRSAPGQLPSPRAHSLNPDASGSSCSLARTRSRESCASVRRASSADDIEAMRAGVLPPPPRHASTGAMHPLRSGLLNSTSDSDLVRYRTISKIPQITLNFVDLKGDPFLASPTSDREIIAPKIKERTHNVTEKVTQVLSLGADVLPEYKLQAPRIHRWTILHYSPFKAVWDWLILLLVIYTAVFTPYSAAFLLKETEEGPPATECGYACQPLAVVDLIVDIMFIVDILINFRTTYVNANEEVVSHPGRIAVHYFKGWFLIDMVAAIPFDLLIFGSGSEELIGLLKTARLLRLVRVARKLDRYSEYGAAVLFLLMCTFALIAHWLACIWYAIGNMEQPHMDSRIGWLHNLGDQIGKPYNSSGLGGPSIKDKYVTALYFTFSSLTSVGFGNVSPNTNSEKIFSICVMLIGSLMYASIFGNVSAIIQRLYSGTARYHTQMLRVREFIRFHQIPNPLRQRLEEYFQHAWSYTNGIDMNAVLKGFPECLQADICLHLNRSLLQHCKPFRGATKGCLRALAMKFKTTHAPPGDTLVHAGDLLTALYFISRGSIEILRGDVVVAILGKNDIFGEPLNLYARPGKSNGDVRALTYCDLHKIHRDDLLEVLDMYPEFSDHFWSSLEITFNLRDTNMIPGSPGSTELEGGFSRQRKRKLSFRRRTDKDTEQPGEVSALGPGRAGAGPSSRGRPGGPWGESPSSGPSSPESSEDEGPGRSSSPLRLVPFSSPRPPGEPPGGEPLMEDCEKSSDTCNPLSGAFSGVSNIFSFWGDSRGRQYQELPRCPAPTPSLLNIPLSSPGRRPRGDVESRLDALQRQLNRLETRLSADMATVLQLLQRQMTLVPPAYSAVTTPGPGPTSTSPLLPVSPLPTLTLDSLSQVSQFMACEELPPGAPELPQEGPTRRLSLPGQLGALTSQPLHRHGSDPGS

Row | Structure (SMILES) | hERG current change (%, negative = inhibition) at 10uM
1 | OCCN1CCN(c2nc(-c3ccccc3)nc3c2oc2ccccc23)CC1 | -6.34%
2 | O=C(N/C(=C/c1cccs1)C(=O)N1CCOCC1)c1cccs1 | -8.41%
3 | COCCN=C1Sc2nc3ccc(C)cc3cc2CN1Cc1ccco1 | -61%
4 | CCCC(=O)N1CCN(c2nnc(-c3ccccc3)c3ccccc23)CC1 | -45.4%
5 | Cc1cc(C)nc(N/N=C/c2cn[nH]c2-c2ccccc2)n1 | -6.34%
6 | O=C(CN1C(=O)S/C(=C\C=C\c2ccccc2)C1=O)N1CCCCC1 | 10.8%
7 | Cc1ccc(NC(=O)CN2CCC(C(=O)c3ccc(F)cc3)CC2)cc1 | -72.5%
8 | COC(=O)C1CCN(C(=O)COC(=O)c2ccc(=O)n(Cc3ccccc3)n2)CC1 | -4.78%
9 | O=C(NCc1ccco1)c1cccn2c(=O)c3c4c(sc3nc12)CCCC4 | 13.6%
10 | CCOc1ccc(/C=C(\C)C(=O)c2c(C)cc(C)[nH]c2=O)cc1 | 5.24%
11 | O=C(NCCc1ccccn1)c1nc(Cn2cc(Br)cn2)no1 | 11.4%
12 | O=C(CCCC(=O)N(c1ccc2c(c1)OCCO2)C(C(=O)NC1CCCCC1)c1ccc(F)cc1)Nc1ccccn1 (stereo not drawn) | 10%
13 | S=C(Nc1ccc2cn[nH]c2c1)Nc1ccccc1Cl | -4.68%
14 | CCNS(=O)(=O)c1ccc(Br)c(OC)c1 | 10.4%
15 | O=C(c1cc(F)ccc1F)C1CCCN(Cc2cccn2-c2ccccn2)C1 (stereo not drawn) | -77.9%
16 | CC(C)[C@H](NC(=O)C1CC(=O)N(c2ccc(F)cc2)C1)C(=O)N1CCCCC1 (stereo partly drawn) | 7.29%
17 | Cc1ccc(N2C(=O)CC(Sc3nc(-c4ccccc4)c4cc(Cl)ccc4n3)C2=O)c(C)c1 (stereo not drawn) | 3.36%
18 | CCN1CCN(C(c2ccccc2)c2nnnn2Cc2ccccc2)CC1.Cl (stereo not drawn) | -27.4%
19 | CCOC(=O)c1c(C)n(C)c2cc(Br)c(C)cc12 | 23.3%
20 | CCCCNC(=O)CSc1cc(=O)n(C)c2ccccc12 | 4.11%
21 | CCC(C)(C(=O)Nc1ccccc1C)N(C(=O)CNC(C)=O)c1ccc(C)cc1 (stereo not drawn) | 14.8%
22 | CCCN(Cc1ccccc1)C(=S)Nc1ccc(C(C)=O)cc1 | -12.1%
23 | COc1ccc(CCNc2nc(=O)[nH]nc2C)cc1OC | 2.35%

Row | Structure (SMILES) | hERG current change (%, negative = inhibition) at 10uM
24 | CCCCc1ccc(N=N/C(C(=O)Nc2ccc(NC(C)=O)cc2OC)=C(/C)O)cc1 | -50.2%
25 | CCOc1ccc(CN2CCCC(CO)(Cc3ccc(F)cc3)C2)cc1 (stereo not drawn) | -62%
26 | C/C(=N\NC(=O)c1ccccn1)c1ccc(Cl)cc1 | 5.74%
27 | O=C(c1ccco1)N1CCN(C(=S)Nc2ccc(F)cc2)CC1 | -2.5%
28 | c1ccc(Cc2nnc3sc(-c4ccccn4)nn23)cc1 | -6.6%
29 | C/C(=C\c1ccc(Cl)cc1)C(=O)c1c(C)cc(C)[nH]c1=O | 9.59%
30 | CCOc1ccc(N(CC(=O)NCC2CCCO2)S(=O)(=O)c2ccc(C)cc2)cc1 (stereo not drawn) | -10.3%
31 | COc1ccc(CN2CCSCC2)cc1C | 7.71%
32 | O=[N+]([O-])c1cccc(N(CC(O)CN2CCCCC2)S(=O)(=O)c2ccccc2)c1 (stereo not drawn) | -43.8%
33 | O=C(CN1CCN(Cc2ccccc2)CC1)N/N=C/C=C/c1ccco1 | -47.2%
34 | COC(=O)Nc1ccc(S(=O)(=O)NNC(=O)c2c(O)c3ccccc3n(C)c2=O)cc1 | 25.9%
35 | CC12CCC(=O)N1C(C(=O)Nc1cccc(S(=O)(=O)N3CCCCC3)c1)CS2 (stereo not drawn) | -43.9%
36 | CCn1ccnc1CN1CCCC(C(=O)c2ccc3cc(OC)ccc3c2)C1 (stereo not drawn) | -70.6%
37 | Oc1ccc(C[C@@H]2CNCCN2CCc2cccc3ccccc23)cc1 | -64.5%
38 | CN1CCN(C(=O)c2ccccc2Nc2ccc(SC(F)F)cc2)CC1.Cl | -26%
39 | CN(C)C1=NC[C@H](Cc2ccccc2)N1CC1CCCCC1 | -14.6%
40 | CCc1nc(NCCN2CCOCC2)c(C#N)c2c1CCCC2 | -37.2%
41 | OCCC1CN(Cc2nc(-c3ccccc3)cs2)CCN1CCc1ccccc1 (stereo not drawn) | -77.8%
42 | O=C(COc1ccccc1)NCCSCc1ccc(Cl)cc1 | -12.6%
43 | Cl.c1ccc(C(OCCN2CCNCC2)c2ccccc2)cc1 | -11.9%
44 | CCOc1ccc(CN(C)CC(=O)NCc2ccccc2)cc1 | -76.1%
45 | O=C(Nc1cccnc1Cl)c1cc2c(s1)-c1ccccc1OC2 | -3.48%
46 | C=CCN1C=C2C(=O)C(C)(OC(=O)CCc3ccccc3)C(=O)C=C2C=C1c1ccc(C#N)cc1 (stereo not drawn) | -28.8%

Row | Structure (SMILES) | hERG current change (%, negative = inhibition) at 10uM
47 | Cc1c(NP(=O)(c2ccc(Br)cc2)c2ccc(Br)cc2)c(=O)n(-c2ccccc2)n1C | -65.7%
48 | Clc1ccc2oc(-c3cccnc3)nc2c1 | -14.9%
49 | Cl.N=c1c2c(n(Cc3ccc(Cl)c(Cl)c3)c3c1CCC3)CCCC2 | -15.8%
50 | CC(=O)Nc1cc(C(=O)N2CCN(C)CC2)ccc1Sc1ccc(C)cc1 | -13.5%
51 | CCC(=O)Oc1cccc(C(=O)Nc2cccc(NC(=O)c3ccco3)c2)c1 | -1.06%
52 | COc1cc(CNC(C)(C)CO)cc(Br)c1OCc1ccc(Cl)cc1.Cl | -45.7%
53 | COc1nc(-c2ccccc2)ccc1-c1noc(C)n1 | -5.52%
54 | CCN(CC)S(=O)(=O)c1cccc(-c2n[nH]c(=S)n2CC(C)C)c1 | 6.22%
55 | Cc1ccc(OCC(=O)NC2CCCC2)c(C)c1 | 2.93%
56 | CCOC(=O)C1=C(C)N=c2s/c(=C/c3cccc([N+](=O)[O-])c3O)c(=O)n2C1c1ccccc1 (stereo not drawn) | -20.4%
57 | COc1ccc(C(C(=O)NC2CCCC2)N(C(=O)c2ccoc2C)c2ccccc2)cc1 (stereo not drawn) | -3.9%
58 | CCNS(=O)(=O)c1ccc(CCC(=O)NCc2ccccc2)cc1 | -19.6%
59 | Cn1nc(C(F)(F)F)c(/C=N/OC(=O)c2ccccc2Cl)c1SCc1ccccc1Cl | -5.41%
60 | O=C(NCCc1ccc(F)cc1)c1cc([N+](=O)[O-])ccc1N1CCOCC1 | -71.4%
61 | Cc1nnc(Nc2ccc(O)cc2)[nH]c1=O | 27.7%
62 | CSc1ccc(/C=N\NC(=O)CNc2ccc(C)cc2)cc1 | -2.08%
63 | CN(C)S(=O)(=O)c1ccc2c(c1)C(=O)c1cc(S(=O)(=O)N(C)C)ccc1CC2 | 7.08%
64 | COc1ccc(NC(=O)c2cc([N+](=O)[O-])ccc2N2CCNCC2)cc1 | -44.5%
65 | O=[N+]([O-])c1cccc(S(=O)(=O)NCc2ccncc2)c1 | 19.4%
66 | O=C(N/N=C/C=C/c1ccccc1)c1n[nH]c2c1CCC2 | 9.22%
67 | COCCOC(=O)c1c(N)n(CCCN2CCOCC2)c2nc3ccccc3nc12 | -53.3%
68 | COc1ccc(NC(=O)c2ccc(Cl)c(S(=O)(=O)N3CCc4ccccc4C3)c2)cn1 | -46.8%
69 | CCCc1cc(C(=O)Nc2ccccc2C(=O)OC)no1 | 7.76%

Row | Structure (SMILES) | hERG current change (%, negative = inhibition) at 10uM
70 | CCCCN(C)CCN1C(=O)C2C(C(=O)Nc3cccc(OC)c3)C3C=CC2(O3)C1C(=O)NC1CCCCC1C (stereo not drawn) | -14.7%
71 | CCCCn1c(=N)n(CC(O)COc2ccccc2)c2ccccc21 (stereo not drawn) | -73.1%
72 | CN1C(=O)C(=Cc2cc([N+](=O)[O-])ccc2N2CCCCC2)C(=O)N(C)C1=O | 19.3%
73 | Cc1ccccc1NC(=O)COc1coc(CN2CCN(c3ccccc3)CC2)cc1=O | -21.1%
74 | CCOC(=O)C(C(=O)OCC)C(=O)c1cc(OC)c(OC)c(OC)c1 | -16.4%
75 | Cc1cccn2c(CN(C)CC3CCCCO3)c(C(=O)N3CCCCC3)nc12 (stereo not drawn) | 20.9%
76 | CCCOc1ccccc1/C=C1\SC(N2CCCCC2)=NC1=O | -12.3%
77 | CCCNC(=O)Cn1sc2nc(C)cc(C)c2c1=O | -6.1%
78 | CCN(CC(=O)NCc1ccc(F)cc1)CC(O)COCc1cccc(OC)c1 (stereo not drawn) | -60.6%
79 | O=S(=O)(NCC(c1ccco1)N1CCN(c2ccccc2)CC1)c1ccc(F)cc1 (stereo not drawn) | 0.0547%
80 | O=C(O)c1ccc(NCc2cccnc2)c([N+](=O)[O-])c1 | 30%
81 | O=C(NCc1ccc(C(F)(F)F)cc1)C1CC(c2ccccc2[N+](=O)[O-])=NO1 (stereo not drawn) | -46.1%
82 | COc1cccc(NC(=O)C2CCC2)c1 | 8.83%
83 | CN(C)CCCN(C(=O)c1ccc(S(=O)(=O)N2CCCCC2)cc1)c1nc2cc3c(cc2s1)OCO3.Cl | -70.4%
84 | COCc1cc(=O)[nH]c(Sc2c(-c3ccccc3)c3ccc(Cl)cc3[nH]c2=O)n1 | 20.4%
85 | CCN(CC)CC(=O)Nc1ccc(Oc2ccc(NC(=O)CN(CC)CC)cc2)cc1 | 17.1%
86 | Cc1ccc2c(c1)C(c1ccc(F)cc1)N(C(=O)c1ccccc1Br)CC(=O)N2 (stereo not drawn) | -16.1%
87 | O=C(O)C(=O)O.O=C(c1ccccc1F)N1CCN(C2CCC(c3ccccc3)CC2)CC1 (stereo not drawn) | -60.5%
88 | COc1ccccc1N1C(=O)CC(N2CCN(c3ccc(Cl)cc3)CC2)C1=O (stereo not drawn) | 1.61%
89 | C#CCOCCOCCOCCNc1nc(N2CCN(C(=O)[C@H](CCCCN)n3cc(C(N)[C@H](C)CC)nn3)CC2)nc(N2CCN(C(=O)[C@H](CCC(=O)O)n3cc(C(N)[C@H](C)CC)nn3)CC2)n1.Cl (stereo partly drawn) | 13.5%
90 | Cc1c(CN(C)C)c2c(n1C)C(=O)c1ccc(Br)cc1-2.Cl | -37.3%
